We go through 98 compounds from PubChem BioAssay AID504845 (National Center for Advancing Translational Sciences (NCATS), 2011).

“And” between values parts separate entries of the source, which are not always exact repeats. Identical values can stand only once. Screen size: about 390,000 compounds; about 150 (0.038%) were called active. Roughly 3% stayed inconclusive and do not appear here. The call rests on the fitted dose curve; in most records, active means well fitted inhibition curve with a large enough effect; inconclusive means small, poorly fitted or top-dose-only effect; inactive means no such curve, though single readings can be large or run the other way. What follows is part of a selection rich in actives, with near analogues and random picks from the rest. A call without a number means that no potency is given here. Where a structure was tested more than once in an assay, its records may differ in their call.
Potency means the concentration at half of the fitted maximal effect.

Regulator of G-protein signaling 4 (Homo sapiens), sequence (P49798 whole entry, looked up, the tested form may be a part): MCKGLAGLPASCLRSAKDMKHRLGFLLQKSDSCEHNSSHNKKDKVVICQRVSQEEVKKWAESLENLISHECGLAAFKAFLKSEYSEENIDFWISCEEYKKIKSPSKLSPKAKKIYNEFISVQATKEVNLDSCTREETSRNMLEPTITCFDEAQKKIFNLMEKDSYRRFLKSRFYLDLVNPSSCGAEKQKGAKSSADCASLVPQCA

The experiment has as its target Regulator of G-protein signaling 4 (Homo sapiens) (UniProt P49798). The experiment can be described thus: Inhibitors of Regulator of G Protein Signaling (RGS) 4: qHTS. Further: nearly all actives have a fitted effect of over 75% in size. As to conditions: Transcreener GDP fluorescence polarization, RGS4-accelerated GTP hydrolysis; series mostly up to 114 µM. An excerpt:
G-protein-coupled receptors (GPCRs) are well-established targets for drug discovery and development. Members of the "regulator of G-protein signaling" (RGS)-protein superfamily have recently emerged as critical modulators of specific GPCR signaling pathways. […] Combining specific RGS domain inhibitors with existing GPCR agonists should potentiate cellular responses and could also increase the specificity of action of existing therapeutics. Small molecule modulators of RGS domain activity should also have clinical utility in inhibiting or potentiating the actions of endogenous GPCR agonists. In particular, the diversity of RGS proteins with highly localized and dynamically regulated distributions in the human brain makes this family of proteins attractive targets for pharmacotherapy of central nervous system (CNS) disorders such as Parkinson's disease, schizophrenia, and anxiety.
This assay was used to screen the NIH Molecular Libraries Small Molecule Repository (MLSMR) in order to identify a small molecule that inhibits RGS4.
NIH Chemical Genomics Center [NCGC]
NIH Molecular Libraries Probe Centers Network [MLPCN]
Assay Submitter (PI): David Siderovski, University of North Carolina Chapel Hill (School of Medicine)
Two microliters of 500nM (2x working concentration) is dispensed into black medium-binding solid-bottom Kalypsys plates. Then with the Kalypsys pintool 23nl of control and compounds are transferred; the control compound is […] CCG-4986 (working concentration). After a 10 minute incubation at room temperature 2ul of antibody is added with the Kalypsys dispenser; (-)RGS4/Transcreener GDP solution in columns 3 and 4 which consisted of 10nM (2x working concentration) Alexa633, 20uM GTP, and 20 ug/ml GDP antibody and (+)RGS4/Transcreener GDP solution in columns 1,2, and 5 to 48 which consists of 900nM RGS4 (2x working concentration), 10nM Alexa633, 20 ug/ml GDP antibody. The plate is centrifuged at 1000 RPM for 15 seconds to remove any possible bubbles and then incubated for 5 minutes at ambient room temperature. An initial fluorescent polarization read (620 nm/688 nm) is performed on the Envision before the plate is incubated for 90 minutes at 30 deg C at a relative humidity of 80%. The plate is once more centrifuged at 1000 RPM for 15 seconds and another Envision fluorescent polarization (620 nm/688 nm) read is carried out.
On the technique in general: qHTS replaces the single test concentration by a dilution series.
For the compound `COc1ccc(OC)c(NC(=O)CSC2=Nc3ccccc3C3=NC(CC(=O)NCc4ccc(F)cc4)C(=O)N23)c1` (stereo not drawn), the Potency entry is “inactive”. For `COc1ccccc1-c1nnc(SCC(N)=O)o1` the value was “inactive”; for `CCn1cc(C(=O)NCCc2ccccc2)c(=O)c2cc(S(=O)(=O)N3CCCCCC3)ccc21`, “inactive”; for `CC(C)NC(=O)C1CCC(Cn2c(=O)c3sccc3n(Cc3ccc(F)cc3)c2=O)CC1` (stereo not drawn), “inactive”.

Consider `Cc1ccc(NC(=O)CCCn2c(=O)c3cccn3c3ccccc32)cc1Cl`, for which the Potency result was “inactive”. Under `CCN(CC)CCNC(=O)CN1N=C(c2ccc(OC)cc2)CCC1=O` stands “inactive”; under `COC(=O)CCc1ccccc1S(=O)(=O)N(CCC(=O)OC)Cc1ccccc1`, “inactive”; under `Cc1ccccc1CNC(=O)c1cccc(NC(=O)c2nsc3ccccc23)c1`, “inactive”. Under `COCCNC(=O)c1cc(-c2cccc(Cl)c2)on1` stands “inactive”; under `O=C(CSc1nccn1-c1ccc(F)cc1)Nc1cccc2ccccc12`, “inactive”; under `COc1ccc(Cn2c(=O)[nH]c3cc(C(=O)N4CCN(C(=O)c5ccco5)CC4)ccc3c2=O)cc1`, “inactive”. `O=C(NCCCO)c1nn(-c2ccc(Cl)cc2)nc1CO`: the Potency entry was “inactive”.

In the case of `CCc1ccccc1NC(=O)N1CCC2(CC1)Oc1ccccc1C(=O)N2Cc1ccccc1F`, the Potency result is “inactive”.

As for `CCN(CC)/[N+]([O-])=N/Oc1cc(O/[N+]([O-])=N/N2CCCC2CO)c([N+](=O)[O-])cc1[N+](=O)[O-]` (stereo not drawn), the Potency entry is “inactive”. Under `C=C1CCN(C(CC(C)C)C(=O)NCc2cc(OC)c(OC)c(OC)c2)S(=O)(=O)c2ccccc21` (stereo not drawn) stands “inactive”; under `COc1ccc(OC)c(-n2nnc(-c3nc(-c4cc(OC)c(OC)c(OC)c4)no3)c2C)c1`, “inactive”; under `COc1ccc(-c2cccc(NS(=O)(=O)c3cc(C)c(OC)c(C)c3C)c2)nn1`, “inactive”. Consider `CCCCCCCCCCCC(=O)O`, for which the Potency result was “inactive”. Under `Cc1ccc(Nc2nnc(-c3ccc(C)c(S(=O)(=O)N4CCCCC4)c3)c3ccccc23)cc1` stands “inactive”; under `CCCNC(=O)C(CC)n1nc(CC)n2c(cc3oc(C)cc32)c1=O` (stereo not drawn), “inactive”. As to `O=C(NCCc1ccc(Cl)cc1)C1CCCN1C(=O)NCc1ccccc1` (stereo not drawn), the Potency result is “inactive”. For `COc1ccccc1C(=O)NCCn1cc(SCc2ccccc2Cl)c2ccccc21` the value was “inactive”. Regarding `O=C(NCc1ccccc1)c1cccc(NC(=O)N2CCSc3ncccc32)c1`, the Potency result is “inactive”. For the compound `Cc1ccc(SCC(CC(C)C)N2CCN(CCc3ccccc3)CCC2=O)cc1` (stereo not drawn), the Potency entry was “inactive”. For `COc1ccc(CCCOC(Cn2ccnc2)c2ccc(OC)cc2)cc1` (stereo not drawn) the value was “inactive”; for `CCOc1ccc(S(=O)(=O)c2cn(Cc3ccccc3)c3ccc(OCC)cc3c2=O)cc1`, “inactive”. For `Oc1ccc(Br)cc1C1C=C(c2ccc3c(c2)OCO3)NC(c2ccc(Cl)cc2)N1` (stereo not drawn) the value was “inactive”; for `OCCNc1ncnc2oc(-c3ccco3)c(-c3ccco3)c12`, “inactive”. As for `COc1ccc2c(C)c(CCC(=O)NCc3ccc(OC)c(OC)c3)c(=O)oc2c1`, the Potency result was “inactive”. For the compound `COC(=O)c1ccc(C2C(C(=O)Nc3ccccc3)=C(C)Nc3nc4ccccc4n32)cc1` (stereo not drawn), the Potency entry was “inactive”. Under `O=C(Cn1nc(Cc2cccnc2)c2ccccc2c1=O)N1CCN(c2ccccc2F)CC1` stands “inactive”; under `CCC1=Nc2cc(C(=O)NCC(C)c3ccccc3)ccc2Sc2ccc(C)cc21` (stereo not drawn), “inactive”; under `Cc1cccc(CCNC(=O)c2ccc3c(c2)nc2n3CCC(C)C2)c1` (stereo not drawn), “inactive”.

Regarding `Cc1c(-c2nc(-c3ccc4c(c3)OCO4)no2)nnn1-c1ccc(Br)cc1F`, the Potency result is “inactive”. Under `COc1ccccc1N1CCN(C[C@@H]2CN3C(=O)N(C)c4ccccc4C3=N2)CC1` stands “inactive”. For `Cc1ccc(C)c(S(=O)(=O)n2nc(C)c(S(=O)(=O)N3CCC(C)CC3)c2C)c1`, the Potency result is “inactive”. `C/C=C1\C2C=C(C)CC1(N)c1ccc(=O)[nH]c1C2` (stereo not drawn): the Potency entry is “inactive”. Under `CN(C)c1cc2c(Nc3ccc4c(cnn4Cc4ccccc4)c3)ncnc2cn1` stands “inactive”; under `Cc1c(C(=O)NCc2ccccc2Br)oc2ccc3c(c12)C(=O)CC(C)(C)O3`, “inactive”.

For `Cc1cccc(NC(=O)CN(c2ccc(C(C)C)cc2)S(=O)(=O)c2c(C)nn(C)c2C)c1C`, the Potency result was “inactive”. Under `O=S(=O)(c1ccc2nc(NCc3ccccc3Cl)ccc2c1)N1CCCCC1` stands “inactive”. Under `COc1ccc(OC)c(NC(=O)C2CCCN(S(=O)(=O)c3ccc4c(c3)CCCC(=O)N4)C2)c1` (stereo not drawn) stands “inactive”. For `CC(C)(C)c1ccc(C(=O)N2CCC(c3nc(-c4ccc(S(=O)(=O)N5CCCC5)cc4)no3)CC2)cc1` the value was “inactive”; for `Cc1csc(-c2nc3ccccc3n2C)n1`, “inactive”; for `O=C(c1ccc2c(c1)N(Cc1ccccc1)C(=O)c1ccccc1S2(=O)=O)N1CCC(Cc2ccccc2)CC1`, “inactive”. For the compound `OC[C@@H]1O[C@H](n2cnc3c(SCc4ccccc4)ncnc32)[C@H](O)[C@H]1O`, the Potency entry is “inactive”. For `Cc1ccccc1CSCCNC(=O)C1CCN(S(=O)(=O)Cc2ccccc2)CC1` the value was “inactive”. For `Cc1ccc(C)n1-c1nnc(N2CCC(C(=O)NCc3ccccc3Cl)CC2)s1` the value was “inactive”; for `Cc1ccc(/C(=C/CN2CCCC2)c2ccccn2)cc1`, “inactive”; for `O=C(COc1ccc(Cl)cc1)Nc1ccc(-c2nc3cc(Cl)ccc3o2)c(O)c1`, “inactive”. For `Cc1cc2c(cc3c(SCc4cccc(Cl)c4)nnc(C)n32)o1` the value was “inactive”; for `Cn1c(=O)c2c(nc(SCC(=O)Nc3ccc(F)cc3)n2Cc2ccccc2)n(C)c1=O`, “inactive”. For the compound `COc1ccc(-n2c(SCC(N)=O)nc3c(oc4ccccc43)c2=O)cc1`, the Potency entry is “inactive”. For `CCn1c(CN2CCC(C)CC2)nc2cc(NC(=O)c3ccccc3[N+](=O)[O-])ccc21` the value was “inactive”; for `CCOc1ccc(Nc2c(S(=O)(=O)c3ccccc3)cnc3ccccc23)cc1`, “inactive”; for `O=C(Nc1ccccc1)N[C@H]1C[C@H](C(=O)O)Nc2cc(Cl)cc(Cl)c21`, “inactive”.

As to `Cc1ccc2ccc3c(c2n1)NS(=O)(=O)c1ccccc1-3`, the Potency entry was “inactive”. As to `Cc1ccc2oc3c(c(=O)c2c1)C(c1ccc(O)cc1)N(Cc1ccc2c(c1)OCO2)C3=O` (stereo not drawn), the Potency entry is “inactive”. Under `CCCc1nn2c(=O)cc(COC(=O)c3ccc(NC(=O)COc4ccc(F)cc4)cc3)nc2s1` stands “inactive”; under `COc1ccc(-c2noc(CSc3nnc(-c4ccccc4)n3-c3ccc(F)cc3)n2)c(OC)c1`, “inactive”; under `CC(C)NC[C@H](O)c1ccc2ccccc2c1`, “inactive”. For `COc1ccc(OC)c(NC(=O)CSC2=Nc3ccccc3C3=NC(CC(=O)NCCc4ccccc4)C(=O)N23)c1` (stereo not drawn) the value was “inactive”; for `Cc1ccc(SCC(=O)Nc2ccc3oc(-c4ccccc4C)nc3c2)cc1`, “inactive”. Under `CCOC(=O)c1ccc(NC(=O)Cn2c(=O)n(-c3ccc(C)cc3)c(=O)c3c2cnn3C)cc1` stands “inactive”; under `Nc1ccc2c3c(cccc13)C(=O)NC2=O`, “inactive”; under `COc1cc(CN(CC2CCCO2)C(=O)c2ccccc2F)cc(OC)c1OC` (stereo not drawn), “inactive”.

For the compound `CC(N)(C(=O)O)c1ccc(-c2nn[nH]n2)cc1` (stereo not drawn), the Potency result is “inactive”.

Take `CCc1ccc(CN(Cc2ccco2)C(=O)c2ccccc2Cl)cc1`: the Potency result is “inactive”. Under `CCN(CC)c1nc(C#N)nc(OC)n1` stands “inactive”. Under `COc1ccc(-c2ccc(C3C4C=CCCC4(C)C(=O)N3Cc3ccccc3)c(F)c2)cc1OC` (stereo not drawn) stands “inactive”; under `Cc1ccc(Nc2ccc3cc(S(=O)(=O)N4CCCCC4)ccc3n2)cc1F`, “inactive”; under `O=C(O)c1ccc2c(c1)N(Cc1ccc(F)cc1)C(=O)c1ccccc1S2=O` (stereo not drawn), “inactive”. For the compound `CCCN1CCC(=O)N(C(CSc2ccc(OC)cc2)Cc2ccccc2)CC1` (stereo not drawn), the Potency entry is “inactive”.

Consider `CCCCC/C=C\CC1OC1CCCCCCCC(=O)O` (stereo not drawn), for which the Potency was 37.7 µM (active). For `Cc1ccc(NC(=O)c2cccc(N(C)C)c2)cc1NC(=O)c1ccc(O)cc1` the value was “inactive”; for `O=C(c1cccc(Br)c1)N1CCN(Cc2cc(=O)n3nc(-c4ccccc4)sc3n2)CC1`, “inactive”. Under `COc1cccc(CN2CCc3nc(SCC(=O)Nc4ccccc4)[nH]c(=O)c3C2)c1` stands “inactive”.

In the case of `O=[N+]([O-])c1ccc(S(=O)(=O)N2CCN(c3nc(-c4ccccc4)nc4ccccc34)CC2)cc1`, the Potency result is “inactive”. Consider `COc1ccc(CN(Cc2ccccc2)C(=O)c2ccc(O)cc2)cc1COc1ccc(NC(C)=O)cc1`, for which the Potency result is “inactive”. Turning to `CC1CCCN(S(=O)(=O)c2ccc3[nH]c(=O)cc(C(=O)NCCc4ccc(Cl)cc4)c3c2)C1` (stereo not drawn), the Potency result is “inactive”.

As for `C=CCCN(C(Cc1ccccc1)C(=O)OC)S(=O)(=O)c1cc(Br)ccc1Br` (stereo not drawn), the Potency result is “inactive”. `Cc1oc2ccc(O)c(CN3CCC(C)CC3)c2c1C(=O)Nc1ccccc1`: the Potency result is “inactive”. For the compound `O=C(NCC(c1ccc(Cl)cc1)N1CCOCC1)c1ccccc1F` (stereo not drawn), the Potency result was “inactive”. `CCOc1ccc(NC(=O)CSc2nnc3c(n2)[nH]c2ccc(S(=O)(=O)N4CCOCC4)cc23)cc1`: the Potency result was “inactive”.

As for `Cn1c(=O)c2c(n3c4ccccc4nc13)NC(=O)CC2c1cccc(Cl)c1` (stereo not drawn), the Potency result is “inactive”.

With `C#CCCCCCCCCCCCCCCCC(=O)O`, the Potency result is “inactive”. Take `COc1ccc(NC(=O)c2ccc3nc(C(C)C)oc3c2)cc1OC`: the Potency result was “inactive”.

Take `Cc1ccc(Cn2c(C)c3cnn(CC(=O)NCc4ccccc4)c(=O)c3c2C)cc1`: the Potency entry was “inactive”.

On to `CCc1cc2c(cc3c(=O)n(CC(=O)N4CCN(c5cc(Cl)ccc5C)CC4)nc(CC)n32)s1`, for which the Potency entry is “inactive”. For `S=C(Nc1ccc(Cl)cc1Cl)N1CCCC1` the value was “inactive”; for `CC(C)Sc1oc(-c2cccs2)nc1S(=O)(=O)c1ccc(Cl)cc1`, “inactive”. Consider `Cc1ccc(-c2nn(CC(C)(C)C)c3ncnc(N)c23)cc1`, for which the Potency result is “inactive”. Under `CCn1c2ccccc2c2cc(NC(=O)COc3ccc(C)cc3C)ccc21` stands “inactive”; under `Cc1nn(C(C)C(=O)Nc2ccc(C(C)C)cc2)c(=O)c2c1sc1ccccc12` (stereo not drawn), “inactive”. On to `CCOC(=O)c1[nH]c(C)c(CCC(=O)NCc2ccccc2C)c1C`, for which the Potency result is “inactive”. For the compound `COc1cc(OC)c2c(C)cc(=O)oc2c1C(CCN1CCCCC1)c1ccc(N(C)C)cc1` (stereo not drawn), the Potency entry was “inactive”. For `CCc1ccc(NC(=O)CSc2nc3c([nH]c4ccccc43)c(=O)n2-c2cccc(OC)c2)cc1` the value was “inactive”; for `Oc1cc2c(cc1O)CN(C(=S)NCCc1ccc(Cl)cc1)CCC2`, “inactive and 16.8 µM (active)”.
